Assay results as given in PubChem BioAssay.
Where “and” joins values, the source holds several entries; their conditions need not be identical. Identical values can stand only once. Calls of active or inactive are those of the source. Unless noted, how the calls were made is not given here.

Tests used:
[1] = HepG2 liver cancer cell viability effects, profiling panel, resazurin fluorescence, 24 h, PK04 Diversity Set (AID 1172); conditions: higher = more signal; further: test concentration not given here
[2] = basal S. cerevisiae growth modulation, no modifier, primary screen, OD600, strain BY4716, 24 h, basal condition (AID 1173); conditions: OD600, 24 h, higher = more signal, called active from +8 up or from −8 down
[3] = MM1S myeloma cell viability, profiling panel, resazurin fluorescence, basal, 24 h, PK04 Diversity Set (AID 1174); conditions: higher = more signal, called active from +8 up or from −8 down;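 further: MM1S multiple myeloma cell line; test concentration not given here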
[4] = target: Dihydroorotate dehydrogenase (quinone), mitochondrial (Plasmodium falciparum (isolate 3D7)) (UniProt Q08210); assay: PfDHODH enzyme inhibitors, primary screen, biochemical, C-terminal His tag, absorbance 600 nm (AID 1175); conditions: DCIP absorbance 600 nm, higher = more signal, called active from +8 up or from −8 down;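 further: recombinant parasite enzyme with a five histidine tag at its C terminus; test concentration not given here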
[5] = P. aeruginosa biofilm formation inhibitors, primary screen, strain PAO1, LB-PBS medium, absorbance 600 nm (AID 1176); further: test concentration not given here; conditions: P. aeruginosa PAO1 growth/biofilm, A600, 12 h; higher = more signal
[6] = S. cerevisiae RM11-1a growth modifiers, primary screen, strain RM11-1a, OD600, basal, 24 h (AID 1177); conditions: OD600, 24 h, higher = more signal, called active from +8 up or from −8 down;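 further: cultures grown under basal conditions with no added stressor; test concentration not given here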
[7] = E. coli acrAB mutant growth effects, primary screen, E. coli filamentation inducers, strain DRC39, OD650, 24 h (AID 1178); conditions: higher = more signal, called active from +8 up or from −8 down;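 further: growth measured as culture turbidity by optical density at 650 nm; test concentration not given here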
[8] = E. coli acrAB mutant growth effects, primary screen, E. coli filamentation inducers, strain DRC39, OD650, 48 h (AID 1179);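 further: screen aims at cell division blockers that make cells filament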; conditions: E. coli DRC39 delta-acrAB growth, higher = more signal, called active from +8 up or from −8 down
[9] = RPMI8226 myeloma cell viability, profiling panel, resazurin fluorescence, basal, 24 h, PK04 Diversity Set (AID 1180); conditions: higher = more signal;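 further: RPMI8826 multiple myeloma cell line at 5000 cells per well; test concentration not given here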
[10] = target: E3 ubiquitin-protein ligase XIAP (Homo sapiens) (UniProt P98170); assay: XIAP binders, primary screen, biophysical, small-molecule microarray, fluorescence 635 nm (AID 1181); conditions: small-molecule microarray binding, higher = more signal;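 further: score merges 667 nm emission and signal to noise over triplicate slides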
Sequence of E3 ubiquitin-protein ligase XIAP (Homo sapiens) (P98170 whole entry, looked up): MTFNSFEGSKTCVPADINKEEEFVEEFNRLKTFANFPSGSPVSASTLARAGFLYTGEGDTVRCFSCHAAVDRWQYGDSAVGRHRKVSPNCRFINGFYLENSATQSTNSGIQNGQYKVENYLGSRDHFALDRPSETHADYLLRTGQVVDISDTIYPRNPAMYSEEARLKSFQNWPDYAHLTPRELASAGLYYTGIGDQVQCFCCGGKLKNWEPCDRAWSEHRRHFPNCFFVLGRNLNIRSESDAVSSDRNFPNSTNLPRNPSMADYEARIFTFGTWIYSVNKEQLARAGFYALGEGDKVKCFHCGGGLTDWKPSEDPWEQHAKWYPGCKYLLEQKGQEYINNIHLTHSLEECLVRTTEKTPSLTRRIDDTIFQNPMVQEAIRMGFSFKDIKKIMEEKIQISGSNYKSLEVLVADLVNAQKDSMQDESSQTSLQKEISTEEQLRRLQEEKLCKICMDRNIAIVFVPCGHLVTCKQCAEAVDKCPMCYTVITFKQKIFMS

Sequence of Dihydroorotate dehydrogenase (quinone), mitochondrial (Plasmodium falciparum (isolate 3D7)) (Q08210 whole entry, looked up): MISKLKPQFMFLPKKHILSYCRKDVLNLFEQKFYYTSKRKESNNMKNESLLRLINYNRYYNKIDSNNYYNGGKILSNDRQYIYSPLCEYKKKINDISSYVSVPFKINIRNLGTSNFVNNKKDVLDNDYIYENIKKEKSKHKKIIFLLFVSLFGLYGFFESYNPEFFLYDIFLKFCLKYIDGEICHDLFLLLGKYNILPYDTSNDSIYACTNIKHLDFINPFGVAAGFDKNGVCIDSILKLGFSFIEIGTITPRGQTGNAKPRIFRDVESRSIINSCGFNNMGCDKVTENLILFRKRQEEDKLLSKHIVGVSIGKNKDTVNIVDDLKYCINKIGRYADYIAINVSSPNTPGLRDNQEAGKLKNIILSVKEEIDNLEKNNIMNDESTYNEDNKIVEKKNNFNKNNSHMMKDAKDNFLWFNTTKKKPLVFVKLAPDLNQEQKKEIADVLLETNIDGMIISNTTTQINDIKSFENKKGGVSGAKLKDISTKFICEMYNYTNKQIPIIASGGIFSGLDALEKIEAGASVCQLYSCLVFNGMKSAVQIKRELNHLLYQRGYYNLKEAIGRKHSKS

Which z-score [1] does the source give for `CC(C)OC(=O)C=C1C[C@@H](c2cccc(C(F)(F)F)c2)O[C@@H](c2cccc(C(F)(F)F)c2)O1` here?
The z-score was -0.115 and 0.0158.

What about the z-score [2] of the same compound?
The z-score was 0.308 (inactive) and 0.626 (inactive).

What about the z-score [3] of the same compound?
The z-score was -1.7 (inactive) and 0.108 (inactive).

And the composite z-score [4]?
The composite z-score was -2.02 (inactive) and -2.59 (inactive).

What about the z-score [5] of the same compound?
The z-score was 0.834 (inactive) and 0.269 (inactive).

And the z-score [6]?
The z-score was 0.69 (inactive) and -0.0601 (inactive).

And the z-score [7]?
The z-score was -0.169 (inactive) and -0.948 (inactive).

What about the z-score [8] of the same compound?
The z-score was 1.04 (inactive) and 0.509 (inactive).

What about the z-score [9] of the same compound?
Its z-score is -0.899 and 0.393.

What about the composite z-score [10] of the same compound?
The composite z-score was -0.195 and 0.163.

Which z-score [1] does the source give for `C=C(C)C(=O)OC[C@@H]1CN2[C@@H](CC[C@@H](C)[C@@H]2c2ccc(Br)cc2)C(=O)O1` here?
The z-score was 0.726.

And the z-score [2]?
Its z-score is -3.12 (inactive).

And the z-score [3]?
Its z-score is 0.155 (inactive).

What about the composite z-score [4] of the same compound?
Its composite z-score is 0.187 (inactive).

What about the z-score [5] of the same compound?
The z-score was 0.936 (inactive).

And the z-score [6]?
The z-score was 0.361 (inactive).

What about the z-score [7] of the same compound?
Its z-score is 0.513 (inactive).

What about the z-score [8] of the same compound?
The z-score was 0.682 (inactive).

What about the z-score [9] of the same compound?
The z-score was 0.173.

And the composite z-score [10]?
Its composite z-score is -0.0326.

Which results are given for `COC(=O)C1=C(C)N(Cc2ccccc2)[C@]23O[C@](C(=O)OC)(C(=O)N2[C@@H]1c1ccccc1)[C@H]1C(=O)N(C)C(=O)[C@H]13`?
z-score [1]: 0.101 and 1.13; z-score [2]: -0.974 (inactive) and -1.6 (inactive); z-score [3]: 0.856 (inactive) and 0.302 (inactive); composite z-score [4]: 0.207 (inactive) and 0.467 (inactive); z-score [5]: -1.59 (inactive); z-score [6]: 1.09 (inactive) and -0.535 (inactive); z-score [7]: -0.34 (inactive) and 0.732 (inactive); z-score [8]: 0.207 (inactive) and 0.764 (inactive); z-score [9]: 0.389 and -0.0962; composite z-score [10]: 0.072 and 2.05

What does the source list for `C=CCN(CCCCC)C(=O)C(c1cccs1)N(CCOCCO)C(=O)/C=C\C(=O)O` (stereo not given)?
z-score [1]: -0.925 and -0.111; z-score [2]: -0.397 (inactive) and -0.258 (inactive); z-score [3]: -0.223 (inactive) and 0.149 (inactive); composite z-score [4]: -1.15 (inactive) and -1.27 (inactive); z-score [5]: 0.0126 (inactive) and -0.401 (inactive); z-score [6]: -1.37 (inactive) and -1.48 (inactive); z-score [7]: -0.388 (inactive) and 0.106 (inactive); z-score [8]: 0.526 (inactive) and 0.855 (inactive); z-score [9]: 0.096 and -0.165; composite z-score [10]: 0.548 and -0.0273

What does the source list for `COC(=O)[C@@]1(Cc2ccc(OC)cc2)[C@H]2c3cc(C(=O)N(C)C)n(Cc4ccc(O)c(OC)c4)c3C[C@H]2CN1C(=O)c1ccccc1`?
z-score [1]: 0.613 and -0.518; z-score [2]: 1.5 (inactive) and 1.69 (inactive); z-score [3]: -0.475 (inactive) and -1.77 (inactive); composite z-score [4]: 0.243 (inactive) and 0.355 (inactive); z-score [5]: -0.499 (inactive) and -0.347 (inactive); z-score [6]: 0.884 (inactive) and 1.29 (inactive); z-score [7]: 0.247 (inactive) and 0.423 (inactive); z-score [8]: -0.128 (inactive) and -0.102 (inactive); z-score [9]: 0.381 and -2.92; composite z-score [10]: -0.207 and 0.277

For `C=CCN(C(=O)C1N(C(C)(C)CO)C(=O)C2C(C(=O)O)C3C=CC21O3)c1ccc(OC)cc1` (stereo not given), which z-score [1] is on record?
The z-score was 0.489 and -0.143.

And the z-score [2]?
The z-score was -0.684 (inactive) and 0.362 (inactive).

What about the z-score [3] of the same compound?
The z-score was 1.01 (inactive) and 0.128 (inactive).

What about the composite z-score [4] of the same compound?
Its composite z-score is 0.2 (inactive) and -2.13 (inactive).

What about the z-score [5] of the same compound?
Its z-score is -0.786 (inactive).

And the z-score [6]?
The z-score was 0.643 (inactive) and 1.4 (inactive).

And the z-score [7]?
Its z-score is 1.33 (inactive) and 0.347 (inactive).

What about the z-score [8] of the same compound?
Its z-score is 1.09 (inactive) and 0.546 (inactive).

And the z-score [9]?
Its z-score is 0.592 and -0.39.

And the composite z-score [10]?
Its composite z-score is -0.0771 and -0.0663.

For `CCOC(=O)[C@@H]1CC2O[C@]23C[C@@H]1C(=O)N1CCC[C@@H]1[C@H]3O[Si](C)(C)C(C)(C)C` (stereo not given in full), which z-score [1] is on record?
Its z-score is -0.464 and -0.0421.

What about the z-score [2] of the same compound?
Its z-score is -0.648 (inactive) and -2.06 (inactive).

And the z-score [3]?
The z-score was -0.645 (inactive) and -0.942 (inactive).

And the composite z-score [4]?
Its composite z-score is -0.0009 (inactive) and -0.513 (inactive).

And the z-score [5]?
Its z-score is 0.167 (inactive) and 0.0117 (inactive).

What about the z-score [6] of the same compound?
Its z-score is -0.159 (inactive) and -0.702 (inactive).

And the z-score [7]?
Its z-score is 0.215 (inactive) and -0.512 (inactive).

What about the z-score [8] of the same compound?
Its z-score is -0.215 (inactive) and -0.122 (inactive).

What about the z-score [9] of the same compound?
The z-score was -0.586 and -0.593.

What about the composite z-score [10] of the same compound?
Its composite z-score is 0.0618 and -0.142.

Which z-score [1] does the source give for `CN1C(=O)C2CC=C([C@H]3Oc4ccccc4S(=O)(=O)N4CCC[C@@H]34)CC2C1=O` (stereo not given in full) here?
Its z-score is -0.448 and 0.0011.

And the z-score [2]?
Its z-score is 0.325 (inactive) and 0.478 (inactive).

What about the z-score [3] of the same compound?
The z-score was -0.391 (inactive) and -0.44 (inactive).

What about the composite z-score [4] of the same compound?
The composite z-score was 0.341 (inactive) and -0.0294 (inactive).

And the z-score [5]?
The z-score was -0.0582 (inactive) and 0.0481 (inactive).

And the z-score [6]?
The z-score was 0.961 (inactive) and 1.32 (inactive).

And the z-score [7]?
Its z-score is 0.563 (inactive) and 0.831 (inactive).

And the z-score [8]?
Its z-score is 0.111 (inactive) and 0.0952 (inactive).

What about the z-score [9] of the same compound?
The z-score was -0.801 and -0.0821.

What about the composite z-score [10] of the same compound?
The composite z-score was -0.245 and -0.244.

For `C[C@@H]1CN2[C@@H](CC[C@@H](C)[C@@H]2c2ccc(Br)cc2)C(=O)O1`, which z-score [1] is on record?
The z-score was 0.0519 and -0.598.

What about the z-score [2] of the same compound?
The z-score was 0.214 (inactive) and -2.02 (inactive).

What about the z-score [3] of the same compound?
Its z-score is 0.475 (inactive) and -0.181 (inactive).

What about the composite z-score [4] of the same compound?
Its composite z-score is 0.694 (inactive) and -1.1 (inactive).

And the z-score [5]?
Its z-score is -0.188 (inactive) and 0.417 (inactive).

And the z-score [6]?
The z-score was 0.999 (inactive) and -1.13 (inactive).

And the z-score [7]?
Its z-score is 0.322 (inactive) and 0.819 (inactive).

What about the z-score [8] of the same compound?
Its z-score is -1.32 (inactive) and -0.313 (inactive).

What about the z-score [9] of the same compound?
The z-score was 0.967 and -0.0883.

And the composite z-score [10]?
The composite z-score was 0.118 and 0.166.
